In the supplement of paper PMC10849652:
The full data set covers some 8,800 targets. This sample favours those with a hit. About 0.5% of all pairs of compound and target were hits. A number with no mark means an inactive call.

What was measured:
Experiment in all cases: log2 fold change, soluble protein after heating vs DMSO (PISA); higher = thermal stabilisation; K562 lysate, 10 uM; active = over 0.2 and 3.5 SD of the protein, either way, in both replicates (recomputed)
lapatinib = compound: CS(=O)(=O)CCNCc1ccc(-c2ccc3ncnc(Nc4ccc(OCc5cccc(F)c5)c(Cl)c4)c3c2)o1 [lapatinib]
Method in brief: (§1)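 Dounce homogenisation of K562 pellets in PBS pH 7.4 with 1 mM MgCl2 produced a crude extract, used at 1 mg/mL protein. Exposure to 10 μM compound lasted 30 min, and aliquots were then heated for 3 min across 48°C-58°C, pooled and brought to 0.5% NP-40 at 4°C. The supernatant after 21,000xg for 90 min was quantified by TMTpro 16plex LC-MS/MS with channel sums equalised. Duplicate values are given as log-two fold change in thermal stability relative to solvent controls.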

pictilisib = compound: CS(=O)(=O)N1CCN(Cc2cc3nc(-c4cccc5[nH]ncc45)nc(N4CCOCC4)c3s2)CC1 [pictilisib]
Method in brief: as §1

crizotinib = compound: C[C@@H](Oc1cc(-c2cnn(C3CCNCC3)c2)cnc1N)c1c(Cl)ccc(F)c1Cl [crizotinib]
Method in brief: as §1

[1] = compound: C[C@H](C1=CC=C(C=C1)C(=O)NC2=C3C=CNC3=NC=C2)N
Method in brief: as §1

duvelisib = compound: C[C@H](Nc1ncnc2nc[nH]c12)c1cc2cccc(Cl)c2c(=O)n1-c1ccccc1 [duvelisib]
Method in brief: as §1

gandotinib = compound: Cc1cc(Nc2cc(CN3CCOCC3)c3nc(C)c(Cc4ccc(Cl)cc4F)n3n2)n[nH]1 [gandotinib]
Method in brief: as §1

tozasertib = compound: Cc1cc(Nc2cc(N3CCN(C)CC3)nc(Sc3ccc(NC(=O)C4CC4)cc3)n2)n[nH]1 [tozasertib]
Method in brief: as §1

doramapimod = compound: Cc1ccc(-n2nc(C(C)(C)C)cc2NC(=O)Nc2ccc(OCCN3CCOCC3)c3ccccc23)cc1 [doramapimod]
Method in brief: as §1

bafetinib = compound: Cc1ccc(NC(=O)c2ccc(CN3CC[C@H](N(C)C)C3)c(C(F)(F)F)c2)cc1Nc1nccc(-c2cncnc2)n1 [bafetinib]
Method in brief: as §1

[2] = compound: Cc1cccc(CC(=O)N2CCc3c2ccc(-c2cn(C)c4ncnc(N)c24)c3F)n1
Method in brief: as §1

nilotinib = compound: Cc1cn(-c2cc(NC(=O)c3ccc(C)c(Nc4nccc(-c5cccnc5)n4)c3)cc(C(F)(F)F)c2)cn1 [nilotinib]
Method in brief: as §1

[3] = compound: Cc1nc(Nc2n[nH]c3c2CN(C(=O)N[C@H](CN(C)C)c2ccccc2)C3(C)C)c2sccc2n1
Method in brief: as §1

dasatinib = compound: Cc1nc(Nc2ncc(C(=O)Nc3c(C)cccc3Cl)s2)cc(N2CCN(CCO)CC2)n1 [dasatinib]
Method in brief: as §1

[4] = compound: Cc1ncc(-c2ccnc(Nc3ccc(S(C)(=O)=O)cc3)n2)n1C(C)C
Method in brief: as §1

[5] = compound: Cn1cc(-c2ccc3c(c2)CCN3C(=O)Cc2cccc(C(F)(F)F)c2)c2c(N)ncnc21
Method in brief: as §1

quisinostat = compound: Cn1cc(CNCC2CCN(c3ncc(C(=O)NO)cn3)CC2)c2ccccc21 [quisinostat]
Method in brief: as §1

tipifarnib = compound: Cn1cncc1[C@@](N)(c1ccc(Cl)cc1)c1ccc2c(c1)c(-c1cccc(Cl)c1)cc(=O)n2C [tipifarnib]
Method in brief: as §1

[6] = compound: NC(=O)Nc1cc(-c2cccc(F)c2)sc1C(=O)N[C@H]1CCCNC1
Method in brief: as §1

[7] = compound: NC(=O)c1cnc(N[C@@H]2CCCC[C@@H]2N)nc1Nc1cccc(-n2nccn2)c1
Method in brief: as §1

[8] = compound: NC1(c2ccc(-c3nc4ccn5c(=O)[nH]nc5c4cc3-c3ccccc3)cc2)CCC1
Method in brief: as §1

UniProt Q4ADV7, sequence (Q4ADV7 whole entry, looked up): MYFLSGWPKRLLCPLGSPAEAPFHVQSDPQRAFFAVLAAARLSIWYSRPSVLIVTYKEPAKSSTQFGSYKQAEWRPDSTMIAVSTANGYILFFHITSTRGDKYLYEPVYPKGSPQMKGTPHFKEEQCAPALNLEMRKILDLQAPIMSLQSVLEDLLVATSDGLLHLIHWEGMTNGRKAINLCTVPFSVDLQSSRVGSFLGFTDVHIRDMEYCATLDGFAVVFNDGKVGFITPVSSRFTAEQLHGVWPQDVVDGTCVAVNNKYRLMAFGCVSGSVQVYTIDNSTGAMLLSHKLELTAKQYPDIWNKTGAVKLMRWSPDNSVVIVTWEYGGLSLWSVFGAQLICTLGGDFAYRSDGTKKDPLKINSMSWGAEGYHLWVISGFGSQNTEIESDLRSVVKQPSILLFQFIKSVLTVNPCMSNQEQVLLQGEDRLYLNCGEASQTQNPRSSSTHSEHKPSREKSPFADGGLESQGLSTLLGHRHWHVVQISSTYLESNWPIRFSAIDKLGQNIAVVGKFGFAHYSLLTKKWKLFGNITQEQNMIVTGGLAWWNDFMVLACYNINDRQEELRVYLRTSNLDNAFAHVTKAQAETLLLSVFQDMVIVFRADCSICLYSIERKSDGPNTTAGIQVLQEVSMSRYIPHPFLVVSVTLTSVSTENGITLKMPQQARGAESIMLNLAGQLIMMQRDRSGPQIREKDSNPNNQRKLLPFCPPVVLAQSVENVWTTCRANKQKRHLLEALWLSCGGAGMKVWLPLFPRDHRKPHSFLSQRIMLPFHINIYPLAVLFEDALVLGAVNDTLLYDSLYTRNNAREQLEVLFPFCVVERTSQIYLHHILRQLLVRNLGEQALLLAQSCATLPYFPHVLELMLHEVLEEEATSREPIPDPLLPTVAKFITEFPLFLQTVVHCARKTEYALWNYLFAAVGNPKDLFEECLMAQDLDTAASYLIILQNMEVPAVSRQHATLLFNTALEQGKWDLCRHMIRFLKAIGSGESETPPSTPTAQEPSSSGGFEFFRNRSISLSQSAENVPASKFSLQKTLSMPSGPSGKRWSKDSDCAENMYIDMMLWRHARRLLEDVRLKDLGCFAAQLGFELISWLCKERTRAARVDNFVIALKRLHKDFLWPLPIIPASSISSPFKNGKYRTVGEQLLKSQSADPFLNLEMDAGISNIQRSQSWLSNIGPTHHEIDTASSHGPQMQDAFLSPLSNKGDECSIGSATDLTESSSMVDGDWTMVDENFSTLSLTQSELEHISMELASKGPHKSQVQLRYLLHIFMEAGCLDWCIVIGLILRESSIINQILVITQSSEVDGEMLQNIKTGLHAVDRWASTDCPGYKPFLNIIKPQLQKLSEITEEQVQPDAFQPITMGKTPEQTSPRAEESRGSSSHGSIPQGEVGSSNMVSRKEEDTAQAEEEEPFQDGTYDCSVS
UniProt Q02094, sequence (Q02094 whole entry, looked up): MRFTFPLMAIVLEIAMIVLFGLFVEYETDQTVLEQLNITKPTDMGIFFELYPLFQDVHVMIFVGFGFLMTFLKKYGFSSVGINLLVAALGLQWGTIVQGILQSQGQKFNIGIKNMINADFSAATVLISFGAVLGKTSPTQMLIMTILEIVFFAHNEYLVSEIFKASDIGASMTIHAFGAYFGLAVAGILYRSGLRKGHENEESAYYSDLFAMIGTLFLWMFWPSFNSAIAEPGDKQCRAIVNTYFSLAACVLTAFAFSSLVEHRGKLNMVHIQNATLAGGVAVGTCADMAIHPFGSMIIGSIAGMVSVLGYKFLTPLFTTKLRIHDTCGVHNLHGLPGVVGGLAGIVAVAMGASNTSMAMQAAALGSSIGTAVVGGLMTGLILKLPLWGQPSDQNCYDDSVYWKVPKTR
UniProt Q99643, sequence (Q99643 whole entry, looked up): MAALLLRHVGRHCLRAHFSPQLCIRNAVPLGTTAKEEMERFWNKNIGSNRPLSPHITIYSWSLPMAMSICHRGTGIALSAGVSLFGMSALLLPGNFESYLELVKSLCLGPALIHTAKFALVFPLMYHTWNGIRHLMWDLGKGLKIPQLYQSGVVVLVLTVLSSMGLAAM
UniProt P04049, sequence (P04049 whole entry, looked up): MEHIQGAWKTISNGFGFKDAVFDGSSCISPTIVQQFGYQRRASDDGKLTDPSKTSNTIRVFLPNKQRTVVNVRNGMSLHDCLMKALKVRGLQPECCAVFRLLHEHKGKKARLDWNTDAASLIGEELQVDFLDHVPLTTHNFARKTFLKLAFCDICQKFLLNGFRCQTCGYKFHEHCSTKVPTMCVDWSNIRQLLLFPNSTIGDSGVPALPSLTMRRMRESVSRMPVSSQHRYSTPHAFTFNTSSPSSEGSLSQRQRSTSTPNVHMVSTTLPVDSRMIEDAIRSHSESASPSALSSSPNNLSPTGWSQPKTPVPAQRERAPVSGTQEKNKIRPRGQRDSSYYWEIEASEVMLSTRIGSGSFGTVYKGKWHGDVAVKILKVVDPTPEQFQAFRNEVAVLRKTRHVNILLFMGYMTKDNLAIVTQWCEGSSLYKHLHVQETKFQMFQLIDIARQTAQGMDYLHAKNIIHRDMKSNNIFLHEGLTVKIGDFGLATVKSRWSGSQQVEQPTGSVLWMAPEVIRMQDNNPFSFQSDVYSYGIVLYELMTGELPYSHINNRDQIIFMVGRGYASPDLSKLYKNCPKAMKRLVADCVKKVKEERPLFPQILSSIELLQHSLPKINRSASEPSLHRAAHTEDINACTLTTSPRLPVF
UniProt Q99574, sequence (Q99574 whole entry, looked up): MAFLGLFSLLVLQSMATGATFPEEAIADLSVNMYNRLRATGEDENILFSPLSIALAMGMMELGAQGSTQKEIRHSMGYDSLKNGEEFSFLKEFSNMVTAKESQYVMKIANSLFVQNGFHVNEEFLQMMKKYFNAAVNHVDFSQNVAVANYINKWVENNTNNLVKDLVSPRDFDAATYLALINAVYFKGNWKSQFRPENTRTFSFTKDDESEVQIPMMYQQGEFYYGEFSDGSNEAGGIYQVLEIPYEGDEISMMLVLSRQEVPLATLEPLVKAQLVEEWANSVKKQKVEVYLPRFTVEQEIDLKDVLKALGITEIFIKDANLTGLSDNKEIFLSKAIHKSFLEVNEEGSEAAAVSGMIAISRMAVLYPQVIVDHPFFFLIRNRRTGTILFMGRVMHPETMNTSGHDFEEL
UniProt Q9BWH6, sequence (Q9BWH6 whole entry, looked up): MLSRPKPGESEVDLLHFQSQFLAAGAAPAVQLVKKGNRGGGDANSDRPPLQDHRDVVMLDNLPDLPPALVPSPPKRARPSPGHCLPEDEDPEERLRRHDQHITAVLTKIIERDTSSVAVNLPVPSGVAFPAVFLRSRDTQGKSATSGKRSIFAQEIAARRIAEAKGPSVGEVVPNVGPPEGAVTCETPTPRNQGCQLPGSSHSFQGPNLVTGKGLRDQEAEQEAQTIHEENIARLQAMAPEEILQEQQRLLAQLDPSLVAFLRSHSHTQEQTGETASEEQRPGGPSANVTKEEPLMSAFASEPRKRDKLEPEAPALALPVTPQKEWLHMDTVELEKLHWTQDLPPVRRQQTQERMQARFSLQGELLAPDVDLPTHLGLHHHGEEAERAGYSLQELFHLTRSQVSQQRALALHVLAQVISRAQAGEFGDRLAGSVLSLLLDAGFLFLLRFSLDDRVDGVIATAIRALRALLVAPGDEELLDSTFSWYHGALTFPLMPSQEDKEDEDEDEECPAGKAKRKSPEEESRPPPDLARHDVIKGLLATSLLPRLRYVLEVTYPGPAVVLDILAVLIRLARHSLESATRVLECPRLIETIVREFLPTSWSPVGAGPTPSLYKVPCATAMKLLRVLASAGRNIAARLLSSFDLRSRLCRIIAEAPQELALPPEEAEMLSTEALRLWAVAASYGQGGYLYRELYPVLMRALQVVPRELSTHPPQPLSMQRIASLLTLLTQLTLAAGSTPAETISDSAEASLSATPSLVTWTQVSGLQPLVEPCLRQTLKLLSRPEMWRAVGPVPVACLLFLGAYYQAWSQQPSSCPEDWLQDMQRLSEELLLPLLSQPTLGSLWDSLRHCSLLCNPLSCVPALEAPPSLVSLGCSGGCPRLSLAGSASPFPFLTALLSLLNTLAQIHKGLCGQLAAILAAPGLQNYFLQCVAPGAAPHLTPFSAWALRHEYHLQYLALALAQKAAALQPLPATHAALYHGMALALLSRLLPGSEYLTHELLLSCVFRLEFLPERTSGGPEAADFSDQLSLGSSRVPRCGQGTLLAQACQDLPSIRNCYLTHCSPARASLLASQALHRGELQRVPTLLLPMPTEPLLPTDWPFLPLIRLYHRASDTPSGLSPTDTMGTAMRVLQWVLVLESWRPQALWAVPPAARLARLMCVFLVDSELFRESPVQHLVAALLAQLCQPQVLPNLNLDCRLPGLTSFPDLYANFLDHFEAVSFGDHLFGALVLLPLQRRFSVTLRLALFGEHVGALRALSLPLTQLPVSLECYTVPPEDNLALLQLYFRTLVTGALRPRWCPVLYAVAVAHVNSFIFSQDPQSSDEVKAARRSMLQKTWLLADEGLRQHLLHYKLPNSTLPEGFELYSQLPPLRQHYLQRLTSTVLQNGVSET
UniProt Q5HYI8, sequence (Q5HYI8 whole entry, looked up): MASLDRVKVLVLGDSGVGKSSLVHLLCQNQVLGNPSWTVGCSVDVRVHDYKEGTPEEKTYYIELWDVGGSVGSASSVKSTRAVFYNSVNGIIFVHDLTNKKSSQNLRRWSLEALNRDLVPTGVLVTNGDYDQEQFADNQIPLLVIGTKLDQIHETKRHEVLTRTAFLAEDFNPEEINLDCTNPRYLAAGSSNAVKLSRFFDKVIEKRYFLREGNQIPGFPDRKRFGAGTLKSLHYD
UniProt Q15287, sequence (Q15287 whole entry, looked up): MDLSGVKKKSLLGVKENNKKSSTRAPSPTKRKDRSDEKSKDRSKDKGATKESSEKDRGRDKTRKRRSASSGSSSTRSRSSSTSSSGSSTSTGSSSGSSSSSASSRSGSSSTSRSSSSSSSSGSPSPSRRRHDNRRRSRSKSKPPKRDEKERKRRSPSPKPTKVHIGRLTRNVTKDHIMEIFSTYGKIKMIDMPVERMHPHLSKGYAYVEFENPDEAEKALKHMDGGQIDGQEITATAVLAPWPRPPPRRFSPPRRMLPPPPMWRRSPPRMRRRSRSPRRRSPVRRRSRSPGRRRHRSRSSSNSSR

Row | Target | log2 fold change (lapatinib) | log2 fold change (pictilisib) | log2 fold change (crizotinib) | log2 fold change [1] | log2 fold change (duvelisib) | log2 fold change (gandotinib) | log2 fold change (tozasertib) | log2 fold change (doramapimod) | log2 fold change (bafetinib) | log2 fold change [2] | log2 fold change (nilotinib) | log2 fold change [3] | log2 fold change (dasatinib) | log2 fold change [4] | log2 fold change [5] | log2 fold change (quisinostat) | log2 fold change (tipifarnib) | log2 fold change [6] | log2 fold change [7] | log2 fold change [8]
1 | REEP5 (UniProt Q00765) | -0.001 | -0.026 | 0.024 | -0.11 | 0.01 | 0.061 | -0.052 | -0.03 | -0.027 | 0.055 | 0.107 | -0.011 | 0.056 | 0.003 | -0.012 | 0.005 | 0.026 | -0.024 | 0 | -0.023
2 | RNPS1 (UniProt Q15287) | 0.025 | 0.044 | 0.254 (active) | -0.02 | 0.038 | 0 | 0.042 | -0.057 | -0.009 | -0.001 | 0.025 | -0.047 | 0.044 | -0.035 | 0.034 | 0.239 (active) | -0.056 | 0.029 | 0.018 | -0.033
3 | RIPK1 (UniProt Q13546) | 0.006 | -0.002 | 0.061 | -0.026 | -0.05 | 0.256 (active) | 0.326 (active) | 0.038 | 0.007 | 0.755 (active) | -0.053 | -0.014 | 0.087 | 0.248 (active) | 0.723 (active) | -0.074 | -0.064 | 0.015 | 0.01 | -0.047
4 | RAF1 isoform 2 (UniProt P04049) | 0.077 | 0.014 | -0.047 | 0.046 | -0.014 | -0.118 | 0.025 | 0.025 | -0.004 | -0.016 | 0.054 | -0.005 | 0.169 | -0.094 | -0.022 | -0.06 | -0.036 | 0.063 | -0.021 | -0.008
5 | RPAP1 (UniProt Q9BWH6) | -0.012 | -0.027 | -0.026 | -0.026 | 0.021 | -0.002 | 0.018 | 0.001 | -0.041 | 0 | -0.002 | 0.014 | -0.027 | -0.01 | 0.032 | -0.02 | -0.01 | 0.013 | 0.029 | 0.004
6 | RPL27 (UniProt P61353) | -0.04 | 0.008 | 0.013 | 0.411 (active) | 0.012 | -0.098 | 0.01 | -0.034 | -0.033 | -0.118 | 0.022 | -0.029 | -0.049 | 0.01 | 0 | 0.054 | -0.01 | -0.017 | -0.023 | 0.012
7 | RIC1 (UniProt Q4ADV7) | 0.016 | -0.02 | -0.06 | -0.032 | -0.048 | -0.092 | 0.01 | 0.026 | 0.3 (active) | 0.108 | -0.069 | 0.033 | 0.001 | 0.086 | 0.008 | -0.169 | 0.085 | 0.097 | -0.085 | 0.002
8 | SDHC (UniProt Q99643) | 0.002 | 0.071 | 0.032 | -0.244 | 0.004 | 0.179 | -0.067 | 0.016 | -0.004 | 0.133 | -0.009 | 0.056 | -0.001 | -0.006 | -0.015 | 0 | -0.068 | -0.057 | -0.016 | 0.028
9 | SERPINI1 (UniProt Q99574) | 0.034 | -0.061 | 0.001 | 0.036 | 0.007 | 0.055 | 0.014 | -0.042 | -0.065 | 0.04 | -0.04 | -0.013 | 0.038 | -0.034 | -0.013 | 0.035 | 0.036 | 0.003 | 0.009 | -0.015
10 | RELN (UniProt P78509) | 0.047 | 0.047 | -0.022 | -0.104 | 0.002 | 0.057 | -0.002 | -0.044 | -0.042 | 0.08 | -0.086 | -0.039 | -0.005 | -0.047 | 0.002 | -0.005 | -0.032 | 0.042 | -0.101 | 0.013
11 | RAPGEF2, A0A2R8YGD3 | -0.014 | 0.015 | 0.024 | -0.431 (active) | 0.018 | 0.038 | 0.014 | -0.039 | -0.171 | 0.266 | -0.032 | 0.027 | 0.052 | -0.036 | 0.008 | -0.018 | -0.017 | 0.054 | -0.02 | 0.024
12 | RAI14 isoform 2 (UniProt Q9P0K7) | -0.026 | -0.007 | -0.014 | 0 | -0.025 | -0.051 | 0.009 | 0 | -0.029 | 0.002 | -0.004 | -0.006 | -0.003 | -0.05 | 0.013 | -0.023 | -0.036 | -0.02 | 0.012 | -0.013
13 | RABL3 (UniProt Q5HYI8) | 0.036 | -0.028 | -0.102 | -0.017 | 0.198 | -0.097 | -0.003 | 0.085 | -0.05 | 0.031 | 0.049 | -0.03 | -0.077 | -0.051 | 0.01 | -0.056 | 0.08 | 0.084 | -0.003 | 0.267
14 | RHAG (UniProt Q02094) | -0.046 | -0.002 | -0.038 | -0.381 (active) | 0.113 | 0.07 | 0.05 | 0.032 | 0.004 | 0.184 | 0.041 | -0.013 | -0.029 | -0.016 | -0.06 | -0.142 | 0.011 | 0.011 | -0.024 | -0.002
15 | SAR1B (UniProt Q9Y6B6) | 0.122 | 0.036 | -0.056 | -0.031 | 0.004 | 0.44 (active) | -0.005 | 0.578 (active) | -0.079 | 0.08 | 0.202 | 0.101 | 0.047 | -0.013 | -0.038 | 0.028 | -0.217 | -0.02 | -0.092 | -0.016
16 | RAP1B (UniProt F5GZG1) | 0.003 | 0.02 | -0.022 | -0.313 | 0.016 | 0.127 | 0.103 | -0.115 | -0.098 | 0.201 | 0.012 | -0.066 | 0.05 | -0.253 | 0.047 | -0.011 | -0.058 | 0.087 | -0.019 | -0.029
